Assay results: the supplement of paper PMC6555819

Key:
Experiment in all cases: PBM binding z-score (relative to random genomic background probes); higher = stronger binding; sequences stand for … in GC…GCGATTGACAGCGTAGAATGAAGG
[1] = tested on: PPARg:RXRa DBDmut IVT, anti-RXR (DBD mutation: RXRa K156A/R161A, NR concentration 270 nM, RXRa partner concentration 90 nM)
Summary of the method: (§1)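 Scanned fluorescence from custom Agilent 4×180K protein-binding microarrays was regression-normalized. Binding z-scores use random background probes as reference. Ligand-free nuclear receptor dimers were incubated on the arrays for 1 h and detected with antibodies against each partner (one per run).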

[2] = tested on: PPARg:RXRa IVT, anti-PPARg (NR concentration 270 nM, RXRa partner concentration 90 nM)
Summary of the method: as §1

[3] = tested on: PPARg DBDmut:RXRa IVT, anti-PPARg (DBD mutation: PPARg1 K132A/R137A, NR concentration 270 nM, RXRa partner concentration 90 nM)
Summary of the method: as §1

[4] = tested on: PPARg DBDmut IVT, anti-PPARg (DBD mutation: PPARg1 K132A/R137A, NR concentration 270 nM)
Summary of the method: as §1

[5] = tested on: PPARg homodimer (NR concentration 180 nM)
Summary of the method: as §1

[6] = tested on: PXR:RXRa (NR concentration 270 nM, RXRa partner concentration 90 nM)
Summary of the method: as §1

[7] = tested on: PXR homodimer (NR concentration 270 nM)
Summary of the method: as §1

[8] = tested on: RARa:RXR (NR concentration 270 nM, RXRa partner concentration 90 nM)
Summary of the method: as §1

[9] = tested on: RARa homodimer (NR concentration 270 nM)
Summary of the method: as §1

[10] = tested on: RARb:RXRa (NR concentration 270 nM, RXRa partner concentration 90 nM)
Summary of the method: as §1

CGTCAAAGTTCAACTAAGATAACGTAAAGCACGC
PBM binding z-score [1]: 0.308 | PBM binding z-score [2]: 2.03 | PBM binding z-score [3]: 1.72 | PBM binding z-score [4]: 2.53 | PBM binding z-score [5]: 4.35 | PBM binding z-score [6]: 4.78 | PBM binding z-score [7]: 3.71 | PBM binding z-score [8]: 4.27 | PBM binding z-score [9]: 2.93 | PBM binding z-score [10]: 5.08

AGTCAAGGTTCACTAGGTAACGTAAGATTCAGCT
PBM binding z-score [1]: 2.7 | PBM binding z-score [2]: 4.17 | PBM binding z-score [3]: 0.684 | PBM binding z-score [4]: 1.3 | PBM binding z-score [5]: 1.04 | PBM binding z-score [6]: 1.83 | PBM binding z-score [7]: 0.833 | PBM binding z-score [8]: 1.9 | PBM binding z-score [9]: -0.0473 | PBM binding z-score [10]: 2.75

TTACTAAGGTGAAGGTCGTTGATCCCTCTGTAGA
PBM binding z-score [1]: 3.98 | PBM binding z-score [2]: 4.68 | PBM binding z-score [3]: 1.15 | PBM binding z-score [4]: 0.702 | PBM binding z-score [5]: 1.39 | PBM binding z-score [6]: 1.84 | PBM binding z-score [7]: 0.493 | PBM binding z-score [8]: 2.6 | PBM binding z-score [9]: 0.0273 | PBM binding z-score [10]: 2.58

GCTGCTAGGTCAACTGATGATCAGCTAAAGCTCG
PBM binding z-score [1]: 4.79 | PBM binding z-score [2]: 4.29 | PBM binding z-score [3]: -0.231 | PBM binding z-score [4]: 0.333 | PBM binding z-score [5]: 1.28 | PBM binding z-score [6]: 1.34 | PBM binding z-score [7]: -0.82 | PBM binding z-score [8]: 2.48 | PBM binding z-score [9]: -0.292 | PBM binding z-score [10]: 4.25

CCTTACGGCTCAAGGTTATAGCACGGGTGGTACG
PBM binding z-score [1]: -0.441 | PBM binding z-score [2]: -0.312 | PBM binding z-score [3]: -1.23 | PBM binding z-score [4]: -0.222 | PBM binding z-score [5]: 0.358 | PBM binding z-score [6]: 0.204 | PBM binding z-score [7]: 0.404 | PBM binding z-score [8]: 0.389 | PBM binding z-score [9]: 0.282 | PBM binding z-score [10]: 0.562

GCGACTGGGGAATCAGCAGGTTACCATAACTTAA
PBM binding z-score [1]: 0.44 | PBM binding z-score [2]: 0.213 | PBM binding z-score [3]: -0.564 | PBM binding z-score [4]: -0.355 | PBM binding z-score [5]: -0.3 | PBM binding z-score [6]: -0.375 | PBM binding z-score [7]: -0.366 | PBM binding z-score [8]: -0.13 | PBM binding z-score [9]: -0.219 | PBM binding z-score [10]: -0.211

CGTCCAAGGTCAGAGAGGTCAATGAATGCCGAGT
PBM binding z-score [1]: 3.1 | PBM binding z-score [2]: 3.52 | PBM binding z-score [3]: -0.295 | PBM binding z-score [4]: -0.854 | PBM binding z-score [5]: 5.37 | PBM binding z-score [6]: 6.76 | PBM binding z-score [7]: 13.7 | PBM binding z-score [8]: 6.55 | PBM binding z-score [9]: 3.02 | PBM binding z-score [10]: 5.17

ATCTGTAGGTAAGACTCAGTTCAGTGAAGAACGC
PBM binding z-score [1]: 1.14 | PBM binding z-score [2]: 0.619 | PBM binding z-score [3]: 1.11 | PBM binding z-score [4]: 1.11 | PBM binding z-score [5]: 0.0779 | PBM binding z-score [6]: 1.18 | PBM binding z-score [7]: 1.28 | PBM binding z-score [8]: 0.421 | PBM binding z-score [9]: 0.498 | PBM binding z-score [10]: 0.161

CCGACTGGGGCAGAAAGGTTACGATACCATCCGG
PBM binding z-score [1]: 1.98 | PBM binding z-score [2]: 2.35 | PBM binding z-score [3]: -0.302 | PBM binding z-score [4]: -0.0493 | PBM binding z-score [5]: 1.17 | PBM binding z-score [6]: 1.39 | PBM binding z-score [7]: -0.337 | PBM binding z-score [8]: 1.72 | PBM binding z-score [9]: -0.00415 | PBM binding z-score [10]: 1.92

CCAACTGGGGCATAAGGTTACCATAAGCCAGCCC
PBM binding z-score [1]: 4.69 | PBM binding z-score [2]: 5.04 | PBM binding z-score [3]: 0.045 | PBM binding z-score [4]: -0.438 | PBM binding z-score [5]: 0.423 | PBM binding z-score [6]: 0.561 | PBM binding z-score [7]: -0.309 | PBM binding z-score [8]: 1.32 | PBM binding z-score [9]: 0.288 | PBM binding z-score [10]: 1.6

AATACAGGGTCATCGTTGGCCAGAGTACGCACAG
PBM binding z-score [1]: 2.72 | PBM binding z-score [2]: 4.4 | PBM binding z-score [3]: 1.78 | PBM binding z-score [4]: 2.43 | PBM binding z-score [5]: 2.34 | PBM binding z-score [6]: 4.57 | PBM binding z-score [7]: 0.72 | PBM binding z-score [8]: 5.31 | PBM binding z-score [9]: 1.34 | PBM binding z-score [10]: 4.37

TCAGACAGGTGAAGGTAACCCAGGTACGCAGTCG
PBM binding z-score [1]: 2.61 | PBM binding z-score [2]: 2.16 | PBM binding z-score [3]: 0.501 | PBM binding z-score [4]: -0.304 | PBM binding z-score [5]: 0.633 | PBM binding z-score [6]: 0.747 | PBM binding z-score [7]: 0.22 | PBM binding z-score [8]: 0.961 | PBM binding z-score [9]: 0.035 | PBM binding z-score [10]: 1.44

TCATATTGGTAAAAGGTGAAAGTCGGTGTGGTAA
PBM binding z-score [1]: 2.97 | PBM binding z-score [2]: 2.77 | PBM binding z-score [3]: 1.12 | PBM binding z-score [4]: 2.43 | PBM binding z-score [5]: 2.62 | PBM binding z-score [6]: 1.43 | PBM binding z-score [7]: 0.68 | PBM binding z-score [8]: 2.1 | PBM binding z-score [9]: 2.36 | PBM binding z-score [10]: 2.01

TCATATAGGTAAATGCTATGTGAAAGTCCGATCT
PBM binding z-score [1]: 3.59 | PBM binding z-score [2]: 2.05 | PBM binding z-score [3]: 1.25 | PBM binding z-score [4]: 1.39 | PBM binding z-score [5]: 0.542 | PBM binding z-score [6]: 0.621 | PBM binding z-score [7]: -0.0684 | PBM binding z-score [8]: 0.813 | PBM binding z-score [9]: 1.29 | PBM binding z-score [10]: 0.304

CCTAGTTGCTCAAGGTCACACACGCTATAGGTAC
PBM binding z-score [1]: 1.51 | PBM binding z-score [2]: 2.33 | PBM binding z-score [3]: 0.625 | PBM binding z-score [4]: 0.725 | PBM binding z-score [5]: 3.56 | PBM binding z-score [6]: 4.21 | PBM binding z-score [7]: 2.68 | PBM binding z-score [8]: 4.4 | PBM binding z-score [9]: 2.45 | PBM binding z-score [10]: 3.97

TAGCCTAGGACAGATCGGGCCAGTATACGCTATA
PBM binding z-score [1]: -0.993 | PBM binding z-score [2]: -0.151 | PBM binding z-score [3]: -0.673 | PBM binding z-score [4]: 0.0562 | PBM binding z-score [5]: -1.15 | PBM binding z-score [6]: -0.732 | PBM binding z-score [7]: -0.768 | PBM binding z-score [8]: -0.695 | PBM binding z-score [9]: -1.42 | PBM binding z-score [10]: -0.928

TAGCCTAGGTCATTCTGGGGCCAGTATAGAAAGC
PBM binding z-score [1]: 1.71 | PBM binding z-score [2]: 2.77 | PBM binding z-score [3]: 0.208 | PBM binding z-score [4]: 0.242 | PBM binding z-score [5]: 0.886 | PBM binding z-score [6]: 2.29 | PBM binding z-score [7]: -0.248 | PBM binding z-score [8]: 2.76 | PBM binding z-score [9]: -0.372 | PBM binding z-score [10]: 3.67

TCATATAGGTAAGACAGGTGAAAGTCGGCATCTA
PBM binding z-score [1]: 3.27 | PBM binding z-score [2]: 2.39 | PBM binding z-score [3]: 0.585 | PBM binding z-score [4]: 1.03 | PBM binding z-score [5]: 0.477 | PBM binding z-score [6]: 0.625 | PBM binding z-score [7]: 0.645 | PBM binding z-score [8]: 0.925 | PBM binding z-score [9]: 1.31 | PBM binding z-score [10]: 0.61

CGTCAAAGTTCAACTAAGGTACCGTAAAGCACGC
PBM binding z-score [1]: 0.831 | PBM binding z-score [2]: 1.71 | PBM binding z-score [3]: 0.452 | PBM binding z-score [4]: 0.671 | PBM binding z-score [5]: 2.68 | PBM binding z-score [6]: 4.87 | PBM binding z-score [7]: 3.81 | PBM binding z-score [8]: 3.96 | PBM binding z-score [9]: 1.72 | PBM binding z-score [10]: 5.21

CGTCAAAGTTCAAGTAAGGTAACGTAAAGCACGC
PBM binding z-score [1]: 0.544 | PBM binding z-score [2]: 2.41 | PBM binding z-score [3]: 0.93 | PBM binding z-score [4]: 0.765 | PBM binding z-score [5]: 3.47 | PBM binding z-score [6]: 5.21 | PBM binding z-score [7]: 3.9 | PBM binding z-score [8]: 4.3 | PBM binding z-score [9]: 1.99 | PBM binding z-score [10]: 5.29

TCTTGTAGATCACGCAGGTTAAGAAAGCCTGAGT
PBM binding z-score [1]: 2.2 | PBM binding z-score [2]: 1.64 | PBM binding z-score [3]: 0.55 | PBM binding z-score [4]: 0.645 | PBM binding z-score [5]: 0.083 | PBM binding z-score [6]: 0.585 | PBM binding z-score [7]: 0.000906 | PBM binding z-score [8]: 0.685 | PBM binding z-score [9]: 0.00384 | PBM binding z-score [10]: 0.386

TAGCCAAGGTCATTGGGCCAGTATAGTACGCATC
PBM binding z-score [1]: 2.26 | PBM binding z-score [2]: 4.14 | PBM binding z-score [3]: 1 | PBM binding z-score [4]: 0.266 | PBM binding z-score [5]: 2.22 | PBM binding z-score [6]: 4.33 | PBM binding z-score [7]: 1.15 | PBM binding z-score [8]: 4.03 | PBM binding z-score [9]: 0.395 | PBM binding z-score [10]: 5.01

CCTCGGAGGACAGAAGGTCCGAGCTGTCCGCTTT
PBM binding z-score [1]: -0.468 | PBM binding z-score [2]: -1.02 | PBM binding z-score [3]: -0.692 | PBM binding z-score [4]: -1.96 | PBM binding z-score [5]: -0.27 | PBM binding z-score [6]: -0.746 | PBM binding z-score [7]: -0.803 | PBM binding z-score [8]: -0.601 | PBM binding z-score [9]: -1.06 | PBM binding z-score [10]: 0.0749

CCTTACGGGTCACTCCAGGTTATCGCATCGGAGT
PBM binding z-score [1]: 2.41 | PBM binding z-score [2]: 3.83 | PBM binding z-score [3]: -0.0167 | PBM binding z-score [4]: -0.117 | PBM binding z-score [5]: 1.35 | PBM binding z-score [6]: 4.65 | PBM binding z-score [7]: 0.118 | PBM binding z-score [8]: 3.01 | PBM binding z-score [9]: 0.208 | PBM binding z-score [10]: 3.55
